PubChem BioAssay (NCATS)
Results filed as inconclusive are left out. Unless noted, the call rests on the fitted dose curve; in most records, active means well fitted curve in either direction with a large enough effect (not every such curve was filed as active); inconclusive means small, poorly fitted or top-dose-only effect, or another doubt; inactive means flat fitted curve, though single readings scatter.

Assays:
[1] = AP1 Signaling Pathway (AID 357); settings: ME-180 AP-1-bla reporter, EGF-induced, beta-lactamase ratio, 5 h; at 17.2 µM (top of the series) unless noted;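 further: ME-180 reporter cells stimulated with EGF at its EC50 level; on the % scale 0 is the no-effect control and ±100 the full control effect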
Procedure, shortened: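 AP-1-bla ME-180 cells, Opti-MEM + 0.5% dialyzed FBS, plated overnight 37 °C. Cpd titration + EC50 EGF, 5 h 37 °C. CCF4 2.5 h RT; ex 405, em 460/530 ratio → %activity, AC50.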

[2] = NFAT Signaling Pathway (AID 444); settings: Jurkat NFAT-bla M1, carbachol, beta-lactamase ratio, 5 h; at 17.2 µM (top of the series) unless noted;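 further: carbachol stimulus at about its EC50 of 1 µM final; on the % scale 0 is the no-effect control and ±100 the full control effect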
Procedure, shortened: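 Read-out: CCF4 FRET ratio (460 nm/530 nm) after 1 h RT dye loading, used for %activity and AC50 from titration series. Cells: Jurkat NFAT-β-lactamase/M1 line, treated with compound plus 1 uM carbachol for 5 h, 37 °C.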

[3] = Stat Signaling Pathway (AID 446); settings: ME-180 SIE beta-lactamase reporter, IL-6 stimulated, 5 h; at 17.2 µM (top of the series) unless noted;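 further: ME-180 cervical cancer cells given 40 pM IL-6 alongside compound; SIE-controlled beta-lactamase reporter measured as 460/530 nm FRET emission ratio; on the % scale 0 is the no-effect control and ±100 the full control effect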
Procedure, shortened: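 ME-180 SIE-bla cells; overnight plating; cpd + IL-6 40 pM, 5 h, 37 C; LiveBLAzer 2.5 h RT; 460/530 nm emission ratio. Normalized to 300 pM IL-6 and 125 nM JAK inhibitor controls.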

[4] = target: Glucocorticoid receptor (Homo sapiens) (UniProt P04150); assay: GR-GFP Redistribution (AID 450;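 active means compounds whose dose series gives a full or clear partial fitted curve of increased nuclear translocation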; further: potency means the concentration at half of the fitted maximal effect); settings: U2OS GR-GFP nuclear translocation, laser cytometry, 2 h; series mostly up to 20.6 µM
Glucocorticoid receptor (Homo sapiens), sequence (P04150 whole entry, looked up): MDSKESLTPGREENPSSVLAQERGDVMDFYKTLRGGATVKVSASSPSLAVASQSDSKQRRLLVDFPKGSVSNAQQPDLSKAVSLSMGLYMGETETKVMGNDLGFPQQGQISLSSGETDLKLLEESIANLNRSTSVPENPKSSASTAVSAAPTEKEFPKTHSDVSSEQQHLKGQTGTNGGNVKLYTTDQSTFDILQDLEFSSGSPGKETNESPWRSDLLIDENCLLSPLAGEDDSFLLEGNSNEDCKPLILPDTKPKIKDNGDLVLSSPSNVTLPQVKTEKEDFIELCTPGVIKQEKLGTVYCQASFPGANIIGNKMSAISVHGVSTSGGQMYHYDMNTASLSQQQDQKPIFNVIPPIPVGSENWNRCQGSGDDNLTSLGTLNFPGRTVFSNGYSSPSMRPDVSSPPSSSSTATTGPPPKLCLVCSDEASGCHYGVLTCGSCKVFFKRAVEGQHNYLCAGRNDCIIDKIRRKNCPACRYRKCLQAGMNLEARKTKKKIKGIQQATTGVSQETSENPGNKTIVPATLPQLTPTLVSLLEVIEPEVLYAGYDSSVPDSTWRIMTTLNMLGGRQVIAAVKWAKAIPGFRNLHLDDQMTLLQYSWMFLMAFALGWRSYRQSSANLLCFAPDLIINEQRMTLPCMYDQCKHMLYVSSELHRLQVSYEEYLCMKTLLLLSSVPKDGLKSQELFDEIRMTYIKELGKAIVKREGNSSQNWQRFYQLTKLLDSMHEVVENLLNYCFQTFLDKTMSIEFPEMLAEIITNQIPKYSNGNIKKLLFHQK

O=C(CC(c1ccco1)S(=O)(=O)c1ccccc1)c1ccc(F)cc1 (stereo not given)
inactive: activity change, negative = inhibition [1] -0.192% | activity change, negative = inhibition [2] -1.61% | activity, negative = inhibition [3] -7.8% | Potency [4] > 20.6 µM

CCc1ccc2c(c1)C(C)=CC(C)(C)N2
inactive: activity change, negative = inhibition [1] 1.34% | activity change, negative = inhibition [2] 7.21% | activity, negative = inhibition [3] -8.11% | Potency [4] > 20.6 µM

CCN(CC)C(=O)CSC1=C(C#N)C(c2ccco2)C(C(=O)OCCOC)=C(C)N1 (stereo not given)
inactive: activity change, negative = inhibition [1] -10.6% | activity change, negative = inhibition [2] -0.498% | activity, negative = inhibition [3] 2.75% | Potency [4] > 20.6 µM

c1ccc(-n2ncc3c(NCC4CCCO4)ncnc32)cc1 (stereo not given)
inactive: activity change, negative = inhibition [1] -4.47% | activity change, negative = inhibition [2] -15.8% | activity, negative = inhibition [3] 2.07% | Potency [4] > 20.6 µM

COC(=O)CSc1nc(N)c2c3c(sc2n1)CCCC3
inactive: activity change, negative = inhibition [1] -0.00134% | activity change, negative = inhibition [2] -7.55% | activity, negative = inhibition [3] 29.8% | Potency [4] > 20.6 µM

N#Cc1c(NCCN)nc(NCc2ccccc2)c2c1CCN(Cc1ccccc1)C2
inactive: activity change, negative = inhibition [1] 0.0828% | activity change, negative = inhibition [2] 21.6% | activity, negative = inhibition [3] -5.14% | Potency [4] > 20.6 µM

c1ccc(OCc2nn3c(-c4cccnc4)nnc3s2)cc1
inactive: activity change, negative = inhibition [1] -6.61% | activity change, negative = inhibition [2] 2.29% | activity, negative = inhibition [3] -4.47% | Potency [4] > 20.6 µM

CCN(CC)C(=O)CN(C#N)c1nc(NC(C)C)nc(NC(C)C)n1
inactive: activity change, negative = inhibition [1] 4.86% | activity change, negative = inhibition [2] -0.753% | activity, negative = inhibition [3] 8.05% | Potency [4] > 20.6 µM

CCOC(=O)c1ccc(NCC(O)COc2ccccc2)cc1 (stereo not given)
inactive: activity change, negative = inhibition [1] -4.75% | activity change, negative = inhibition [2] -1.02% | activity, negative = inhibition [3] -4.83% | Potency [4] > 20.6 µM

N/C(CCCN1CCCCC1)=N/O
inactive: activity change, negative = inhibition [1] 14.3% | activity change, negative = inhibition [2] -3.1% | activity, negative = inhibition [3] -0.379% | Potency [4] > 20.6 µM

CC1(C)Cc2c(c(N3CCOCC3)nc3sc4c(=O)[nH]cnc4c23)CS1
inactive: activity change, negative = inhibition [1] 4.29% | activity change, negative = inhibition [2] 5.56% | activity, negative = inhibition [3] -18.3% | Potency [4] > 20.6 µM

c1coc(-c2nnc3sc(C4CCCCC4)nn23)c1
inactive: activity change, negative = inhibition [1] -14.7% | activity change, negative = inhibition [2] -19.5% | activity, negative = inhibition [3] 6.55% | Potency [4] > 20.6 µM

CCOc1cccc(-c2nnc3sc(-c4cccs4)nn23)c1
inactive: activity change, negative = inhibition [1] -12.6% | activity change, negative = inhibition [2] -10.8% | activity, negative = inhibition [3] 5.52% | Potency [4] > 20.6 µM

CCC1CC2(C)NC(=O)c3c(sc4c3CC(C)(C)OC4)N2C1=O (stereo not given)
inactive: activity change, negative = inhibition [1] -7.1% | activity change, negative = inhibition [2] -20.5% | activity, negative = inhibition [3] -10.3% | Potency [4] > 20.6 µM

C=CCOc1ccc(/C(O)=C2/C(=O)C(=O)N(CCCN3CCOCC3)C2c2ccccc2)cc1 (stereo not given)
inactive: activity change, negative = inhibition [1] -4.92% | activity change, negative = inhibition [2] 12.9% | activity, negative = inhibition [3] -5.01% | Potency [4] > 20.6 µM

CN(C)C=C1C(=O)c2ccccc2C1=O
inactive: activity change, negative = inhibition [1] 6.29% | activity change, negative = inhibition [2] 3.97% | activity, negative = inhibition [3] 1.64% | Potency [4] > 20.6 µM

Cc1ccc(-n2ncc3c(NCCCN4CCCC4=O)ncnc32)c(C)c1
inactive: activity change, negative = inhibition [1] -15.8% | activity change, negative = inhibition [2] 11.5% | activity, negative = inhibition [3] 9.31% | Potency [4] > 20.6 µM

CCOC(=O)CC1=NC(=O)CS1
inactive: activity change, negative = inhibition [1] 2.69% | activity change, negative = inhibition [2] 0.359% | activity, negative = inhibition [3] 4.4% | Potency [4] > 20.6 µM

COCCN(Cc1ccccc1)P(=O)(O)c1ccccc1OCC(=O)O
inactive: activity change, negative = inhibition [1] -2.92% | activity change, negative = inhibition [2] -4.16% | activity, negative = inhibition [3] 2.47% | Potency [4] > 20.6 µM

COc1ccc(/C(O)=C2/C(=O)C(=O)N(CCCN(C)C)C2c2ccccc2)cc1OC (stereo not given)
inactive: activity change, negative = inhibition [1] -9.48% | activity change, negative = inhibition [2] -0.461% | activity, negative = inhibition [3] 8.71% | Potency [4] > 20.6 µM

COc1cccc(C2=CC(c3ccccc3)n3ncnc3N2)c1 (stereo not given)
inactive: activity change, negative = inhibition [1] -21.4% | activity change, negative = inhibition [2] -15.1% | activity, negative = inhibition [3] -5.76% | Potency [4] > 20.6 µM

COc1ccc(CC(=O)n2c(CC#N)nc3ccccc32)cc1OC
inactive: activity change, negative = inhibition [1] -7.74% | activity change, negative = inhibition [2] 10.4% | activity, negative = inhibition [3] -5.7% | Potency [4] > 20.6 µM

CSc1nc2sc3c(c2c2nncn12)CCC3
inactive: activity change, negative = inhibition [1] -7.57% | activity change, negative = inhibition [2] -18% | activity, negative = inhibition [3] -3.42% | Potency [4] > 20.6 µM

O=C(NCc1ccccc1)C1C(=O)N(Cc2ccccc2)C(=O)C1C1(O)CCCC1 (stereo not given)
inactive: activity change, negative = inhibition [1] -16.6% | activity change, negative = inhibition [2] 23.6% | activity, negative = inhibition [3] -6.02% | Potency [4] > 20.6 µM

CC(NC(=O)c1ccc(=O)oc1)c1ccccc1 (stereo not given)
inactive: activity change, negative = inhibition [1] 8.92% | activity change, negative = inhibition [2] 0.391% | activity, negative = inhibition [3] 6.96% | Potency [4] > 20.6 µM
